Hit rate of the full screen: of about 53,000 compounds, about 900 (1.7%) showed an effect of 50% or more. The entries come from a sample that favours strong results as a whole.
These compounds were tested on Mycobacterium tuberculosis (assay: Cornell - Phenotypic assay to identify agents that inhibit growth of Mycobacterium tuberculosis). Details: 10 mM as filed; unlikely as a test dose.
Assay type: functional
Design: scale not given: direction of the effect not stated beside the values

Compared with `Cc1ccc(CN2CCN(CC(=O)Nc3ccc4nsnc4c3)CC2)o1`, `CC(C)CCN1CCN(CC(=O)Nc2ccc3nsnc3c2)CC1` is lower in “Percent Effect” value: 54.44% for the first, -1.569% for the second.

Going from `CCC(CC)CN1CCN(CC(=O)Nc2ccc3nsnc3c2)CC1` to `CCc1nc2ccccc2c(=O)n1CC1(O)CCN(CC(=O)OC)CC1`, the “Percent Effect” value falls from 23.66% to 13.86%.

First: CC(C)N1CC(n2ccnc2-c2nccn2C)CC1=O (centres undefined)
Second: CNc1snc(C)c1C(=O)N1CCCC(n2cc(C)cn2)C1 (centres undefined)
The “Percent Effect” value of the first is lower: -23.92% for the first, -17.18% for the second.

Going from `CN(C)c1cc(C2CCCN(S(=O)(=O)C3CCCC3)C2)ccn1` (centres undefined) to `Cc1nc(C)n(CC2CCCCN2CC(=O)NCc2ccccn2)n1` (centres undefined), the “Percent Effect” value rises from 15.85% to 18.51%.

Going from `NC(=O)c1ccc(C(=O)N(Cc2ccc(O)cc2)CC2CC2)cc1` to `O=C(c1ccc[nH]1)N(Cc1ccc(O)cc1)CC1CC1`, the “Percent Effect” value rises from -5.401% to 43.3%.

First: Cc1[nH]ccc1C(=O)N(Cc1ccc(O)cc1)CC1CC1
Second: O=C1CCC(=O)N1c1nn(Cc2ccc(F)cc2)cc1Cl
The “Percent Effect” value of the first is higher: 103.8% for the first, -47.77% for the second.

Going from `CSc1ccc(C)c(C(=O)Nc2c(C(N)=O)n[nH]c2C)c1` to `Cc1cc(NC(=O)N2CCOC(C(N)=O)C2)ccc1Br` (centres undefined), the “Percent Effect” value rises from -17.81% to 15.45%.

First: COc1ccc(-n2ccc(CNCc3ccc(OC)c(O)c3)n2)cc1
Second: COc1ccc(CNCCc2ccn(-c3ccccc3)n2)cc1O
The “Percent Effect” value of the first is lower: 31.15% for the first, 107.6% for the second.

Compared with `COc1ccc(CNCCn2c(C)nc3ccccc32)cc1O`, `COc1ccc(-n2c(SC)nc(O)c(Cc3ccccc3)c2=O)cc1` is higher in “Percent Effect” value: -17.9% for the first, 13.52% for the second.

Compared with `CC[C@H](N)C(=O)Nc1nn(CC(F)(F)F)c2cc(OC(C)C)ccc12`, `COC(=O)COn1c(SC(C)C)nc2ccccc2c1=O` is higher in “Percent Effect” value: 15.83% for the first, 75.74% for the second.

First: CCS(=O)(=O)CCN1CCC(N(C)Cc2noc(C(C)C)n2)C1 (centres undefined)
Second: COCC(C)NC(=O)CCCn1cnc2ccccc2c1=O (centres undefined)
The “Percent Effect” value of the first is higher: 13.23% for the first, 7.524% for the second.

First: NC(=O)C1CN(C(=O)Nc2cc(Cl)cc(Cl)c2)CCO1 (centres undefined)
Second: COCC1CN(C(=O)Nc2cc(Cl)cc(Cl)c2)CCO1 (centres undefined)
The “Percent Effect” value of the first is higher: 103.4% for the first, 13.66% for the second.

Going from `Cc1nc(CN2CCC3(CC2)NC(=O)CC3c2ccncc2)cs1.O=C(O)C(F)(F)F.O=C(O)C(F)(F)F` (centres undefined) to `O=C(O)C(F)(F)F.O=C(O)C(F)(F)F.c1cc(CN2C[C@@H]3OCCN(CC4CC4)[C@@H]3C2)n[nH]1`, the “Percent Effect” value falls from 21.18% to 4.885%.

First: COC(=O)COn1c(SCC(=O)OC)nc2ccccc2c1=O
Second: CCSc1nc2ccccc2c(=O)n1OCC(=O)OC
The “Percent Effect” value of the first is higher: 102.5% for the first, 74.42% for the second.

Going from `COC(=O)COn1c(SC)nc2ccccc2c1=O` to `COC(=O)COn1c(OC)nc2ccccc2c1=O`, the “Percent Effect” value falls from 75.88% to 32.68%.

Going from `CCc1cc(=O)[nH]c2nnc(SCC(=O)OC)n12` to `CCOc1ccc(NC(=O)N2CCC(n3cncn3)CC2)cc1Cl`, the “Percent Effect” value falls from -7.031% to -30.56%.

Compared with `CCc1nc2ccccc2c(=O)n1CC1(O)CCN(C(=O)COC)CC1.Cl`, `COC(=O)CNC(=O)CCCn1cnc2ccccc2c1=O` is lower in “Percent Effect” value: 10.94% for the first, 3.303% for the second.

Compared with `COc1ccc(SCC2CNc3nc4ccccc4c(=O)n32)cc1` (centres undefined), `COc1ccccc1NCc1cscn1.Cl` is lower in “Percent Effect” value: 44.86% for the first, 16.2% for the second.

First: COCc1nn(Cc2ccc(Br)s2)c(=O)o1
Second: CCCc1nnc(N2CCN(c3ccccc3OCC)CC2)o1
The “Percent Effect” value of the first is lower: 6.613% for the first, 24.59% for the second.

First: N#CCCn1nc(C(F)(F)F)c2c1CCCC2
Second: O=C(O)C(F)(F)F.c1cnc(N2C[C@@H]3COC[C@]3(COCC3CCCC3)C2)nc1
The “Percent Effect” value of the first is lower: -22.61% for the first, 53.05% for the second.

Going from `CO[C@@H]1CCN(C(=O)Cc2cccc(F)c2)[C@H]1Cc1cccnc1.O=C(O)C(F)(F)F` to `COC1COC2(CCN(Cc3ccccc3F)CC2)C1.O=C(O)C(F)(F)F` (centres undefined), the “Percent Effect” value rises from -8.358% to 10.15%.

First: CC(C)C(=O)N1CC[C@H]2N(C)CC[C@@]2(C(=O)N2CCOCC2)CC1.O=C(O)C(F)(F)F
Second: O=C(O)C(F)(F)F.O=C(O)C(F)(F)F.c1cc(CN2CCc3ncc(CN4CCOCC4)n3CC2)cs1
The “Percent Effect” value of the first is lower: -25.99% for the first, -22.34% for the second.

Going from `Cc1ccccc1CN(C)CC(O)COCc1ccccc1Cl` (centres undefined) to `Cc1csc(C(Cc2ccsc2)NC(=O)CN(C)Cc2ccccn2)n1.Cl` (centres undefined), the “Percent Effect” value rises from -1.891% to 68.23%.

First: COc1ccncc1NCc1cscn1
Second: CC(C)(C)Oc1ccncc1NCc1cscn1
The “Percent Effect” value of the first is lower: 26.83% for the first, 55.35% for the second.

Compared with `CCCc1nnc(N2CCN(c3ccccc3F)CC2)o1`, `CCCc1nnc(N2CCN(c3ccccc3Cl)CC2)o1` is higher in “Percent Effect” value: -12.77% for the first, 51.83% for the second.

Compared with `Cc1cccc(NC(=O)NC2CCC3(C2)OCCO3)c1Cl` (centres undefined), `Cc1csc(C(Cc2ccsc2)NC(=O)CN(C)Cc2cccnc2)n1.Cl` (centres undefined) is lower in “Percent Effect” value: 24.64% for the first, 14.48% for the second.

First: CN(CC(=O)NC(Cc1ccsc1)c1cccnc1)Cc1ccccn1.Cl (centres undefined)
Second: O=C(O)C(F)(F)F.O=C(O)C(F)(F)F.c1ccc(OC[C@]23COC[C@H]2CN(c2ncccn2)C3)nc1
The “Percent Effect” value of the first is lower: -48.97% for the first, 24.67% for the second.

— ChEMBL document CHEMBL3988442, “University of Dundee, Small-Polar-MMV Screening Library” (2021)
